Where “and” joins values, the source holds several entries; their conditions need not be identical. Equal values may be shown once. Inconclusive results are not listed. Calls of active or inactive are those of the source. Unless noted, calls come from the whole dose curve; as a rule, active = well fitted curve in the direction sought with a large enough effect in the repeat runs; inconclusive = weak or mixed curves; inactive = no such curve, though single readings can be large; an effect the other way counts as inactive or inconclusive.
Experiments:
[1] = qHTS assay to identify small molecule antagonists of the glucocorticoid receptor (GR) signaling pathway - cell viability counter screen (AID 720693); note: nearly all actives have a fitted effect of over 55% in size; note: potency is the fitted concentration of half-maximal effect
[2] = qHTS assay for identifying genotoxic compounds that show differential cytotoxicity against isogenic chicken DT40 cell lines with known DNA damage response pathways - wild type cell line (AID 743012); note: nearly all actives have a fitted effect of over 60% in size; note: potency is the fitted concentration of half-maximal effect
How it was run: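 300 wt DT40 cells/well; cpd (DMSO) pintool-transferred after ~0.5 h at 37 C/5% CO2; 40 h incubation; CellTiter-Glo added, 30 min RT; luminescence read.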

[3] = qHTS assay for identifying genotoxic compounds that show differential cytotoxicity against isogenic chicken DT40 cell lines with known DNA damage response pathways - Rev3 mutant cell line (AID 743014); note: nearly all actives have a fitted effect of over 55% in size; note: potency is the fitted concentration of half-maximal effect
[4] = qHTS assay for identifying genotoxic compounds that show differential cytotoxicity against isogenic chicken DT40 cell lines with known DNA damage response pathways - Rad54/Ku70 mutant cell line (AID 743015); note: nearly all actives have a fitted effect of over 60% in size; note: potency is the fitted concentration of half-maximal effect
[5] = qHTS assay to identify small molecule antagonists of the androgen receptor (AR) signaling pathway - cell viability counter screen (AID 743033; note: nearly all actives have a fitted effect of over 45% in size; note: potency is the fitted concentration of half-maximal effect)
[6] = molecular target: Androgen receptor (Homo sapiens) (UniProt P10275); experiment: qHTS assay to identify small molecule agonists of the androgen receptor (AR) signaling pathway (AID 743036; active = well fitted activation curve with a large enough effect in the signal ratio in the repeat runs, with a control signal flat, not every such curve was filed as active; the % refers to the signal ratio)
How it was run: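 In this Tox21 qHTS, 2,000 HEK293 AR-bla cells per well were incubated with compounds for 16 h at 37C and 5% CO2. Fluorescence intensity was recorded 2 h after adding LiveBLAzer B/G FRET substrate at room temperature.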

[7] = molecular target: Androgen receptor (Homo sapiens) (UniProt P10275); experiment: qHTS assay to identify small molecule agonists of the androgen receptor (AR) signaling pathway using the MDA cell line (AID 743040; note: nearly all actives have a fitted effect of over 20% in size); conditions: MDA-kb2 AR-luc cells, MMTV luciferase, 16 h; activity change: at 70.3 µM (top of the series), active compounds read high
How it was run: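 Testing was done with the MDA-kb2 AR-luc line, a human breast carcinoma stably transfected with MMTV-luciferase containing AR and GR response elements. Cells were exposed 16 h at 37C before ONE-Glo luminescence detection.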

[8] = molecular target: Androgen receptor (Homo sapiens) (UniProt P10275); experiment: qHTS assay to identify small molecule antagonists of the androgen receptor (AR) signaling pathway using the MDA cell line (AID 743042; note: nearly all actives have a fitted effect of over 55% in size)
How it was run: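 MDA-kb2 breast carcinoma cells carrying MMTV-luciferase (AR/GR responsive) were co-treated with compounds and the agonist R1881 for 16 h at 37C. Inhibition read as ONE-Glo luminescence; CellTiter-Fluor fluorescence measured in parallel for cytotoxicity.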

[9] = molecular target: Androgen receptor (Homo sapiens) (UniProt P10275); experiment: qHTS assay to identify small molecule antagonists of the androgen receptor (AR) signaling pathway (AID 743035; active = well fitted inhibition curve with a large enough effect in the signal ratio in the repeat runs, not every such curve was filed as active; the % refers to the signal ratio)
How it was run: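 In this cell-based reporter screen, compounds were tested in concentration series against R1881-activated HEK293 cells expressing beta-lactamase under UAS control; after 16 h at 37C, FRET substrate was added and fluorescence read 2 h later.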

[10] = qHTS assay to identify small molecule antagonists of the androgen receptor (AR) signaling pathway using the MDA cell line - cell viability counter screen (AID 743041; note: nearly all actives have a fitted effect of over 45% in size)
How it was run: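 Compound exposure lasted 16 h at 37C in MDA-kb2 AR-luc cells stimulated with R1881. Protease-based CellTiter-Fluor reagent was applied for the final 30 min and fluorescence measured.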

Measured: Potency

Chain of Androgen receptor (Homo sapiens) (P10275 whole entry, looked up): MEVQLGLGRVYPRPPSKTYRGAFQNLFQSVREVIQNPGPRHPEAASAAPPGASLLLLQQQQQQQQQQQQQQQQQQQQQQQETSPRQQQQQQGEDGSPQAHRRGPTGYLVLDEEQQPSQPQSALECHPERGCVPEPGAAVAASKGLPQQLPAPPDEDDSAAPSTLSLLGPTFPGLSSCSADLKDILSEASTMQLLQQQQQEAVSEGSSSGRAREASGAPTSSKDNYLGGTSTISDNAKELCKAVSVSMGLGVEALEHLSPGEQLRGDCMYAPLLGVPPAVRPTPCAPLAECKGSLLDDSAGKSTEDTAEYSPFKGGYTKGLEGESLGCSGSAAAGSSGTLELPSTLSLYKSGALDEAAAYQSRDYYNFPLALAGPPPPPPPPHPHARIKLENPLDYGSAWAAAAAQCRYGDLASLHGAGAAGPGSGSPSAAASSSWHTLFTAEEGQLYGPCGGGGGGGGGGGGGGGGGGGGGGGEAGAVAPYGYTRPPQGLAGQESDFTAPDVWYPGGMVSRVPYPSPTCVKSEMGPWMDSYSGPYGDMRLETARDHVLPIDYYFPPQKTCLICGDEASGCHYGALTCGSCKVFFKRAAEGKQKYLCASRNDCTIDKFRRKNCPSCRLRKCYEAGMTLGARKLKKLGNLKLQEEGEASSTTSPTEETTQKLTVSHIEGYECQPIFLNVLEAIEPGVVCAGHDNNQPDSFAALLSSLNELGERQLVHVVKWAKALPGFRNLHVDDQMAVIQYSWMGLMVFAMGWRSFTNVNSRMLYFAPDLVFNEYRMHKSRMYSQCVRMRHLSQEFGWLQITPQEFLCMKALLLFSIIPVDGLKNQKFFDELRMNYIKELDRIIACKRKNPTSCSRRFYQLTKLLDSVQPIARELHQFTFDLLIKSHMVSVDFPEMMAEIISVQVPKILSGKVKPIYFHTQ

NNCCO
inactive: [1] | [2] | [3] | [4] | [5]

O=C(Cl)OCCOCCOC(=O)Cl
inactive: [1] | [2] | [3] | [4] | [5] | [6] | [7] | [8]

COC(=O)Cc1ccccc1
inactive: [1] | [2] | [3] | [4] | [5]

CC(C)(C)OOC(C)(C)CCC(C)(C)OOC(C)(C)C
active: [3] 68.6 µM
inactive: [1] | [2] | [4] | [5]

CCNC(=O)NC(=O)/C(C#N)=N/OC
inactive: [1] | [2] | [3] | [4] | [5]

CCC(C)(C)c1ccc(O)c(C(C)(C)CC)c1
active: [1] 19.3 µM and 19.5 µM | [2] 24.3 µM | [3] 27.3 µM | [4] 53.9 µM and 24.3 µM | [5] 54.4 µM

OC[P+](CO)(CO)CO
inactive: [1] | [2] | [3] | [4] | [5]

FC(F)OC(F)(F)C(F)Cl (stereo not drawn)
inactive: [1] | [2] | [3] | [4] | [5] | [9] | [6] | [7] | [10] | [8]

CCC1(CCC(C)C)C(=O)NC(=O)NC1=O
inactive: [1] | [2] | [3] | [4] | [5] | [9] | [7] | [10] | [8]

O=C(O)C(O)C(O)C(=O)O (stereo not drawn)
inactive: [1] | [2] | [3] | [4] | [5]

CC(Oc1cccc(Cl)c1)C(=O)O (stereo not drawn)
inactive: [1] | [2] | [3] | [4] | [5]

CCOC(=O)C1OC1(C)c1ccccc1 (stereo not drawn)
inactive: [1] | [2] | [3] | [4] | [5]

CC(C)OC(=O)Cc1ccccc1
inactive: [1] | [2] | [3] | [4] | [5]

CCCCC(CC)CO[N+](=O)[O-] (stereo not drawn)
inactive: [1] | [2] | [3] | [4] | [5]

CCCN(CCOc1c(Cl)cc(Cl)cc1Cl)C(=O)n1ccnc1
active: [2] 27.3 µM | [3] 31.3 µM and 30.6 µM | [4] 49.6 µM and 27.3 µM | [5] 25.1 µM
inactive: [1]

CCCCCCCCCCCCCCCl
inactive: [1] | [2] | [3] | [4] | [5]

CCOP(=O)(SC(C)CC)N1CCSC1=O (stereo not drawn)
inactive: [1] | [2] | [3] | [4] | [5]

CCCBr
inactive: [1] | [2] | [3] | [4] | [5]

CN(C)N
inactive: [1] | [2] | [3] | [4] | [5] | [9] | [6] | [7] | [10] | [8]

Clc1ccc2ccccc2c1
inactive: [1] | [2] | [3] | [4] | [5] | [9] | [6] | [7] | [8]

O=C(NCNC(=O)NC1C(=O)NC(=O)N1CO)NC1C(=O)NC(=O)N1CO (stereo not drawn)
inactive: [1] | [2] | [3] | [4] | [5] | [9] | [6] | [7] | [10] | [8]

CCc1ccccc1N
inactive: [1] | [2] | [3] | [4] | [5]

CC(Cl)C(=O)O (stereo not drawn)
inactive: [1] | [2] | [3] | [4] | [5] | [9] | [6] | [7] | [10] | [8]

O=C(O)COc1cc(Cl)c(Cl)cc1Cl
inactive: [1] | [2] | [3] | [4] | [5] | [9] | [7] | [8]

Cc1cnc(C2=NC(C)(C(C)C)C(=O)N2)c(C(=O)O)c1 (stereo not drawn)
inactive: [1] | [2] | [3] | [4] | [5] | [9] | [6] | [7] | [10] | [8]

O=C(N[C@H]1CN2CCC1CC2)c1ccc2c(c1)OCCO2
inactive: [1] | [2] | [3] | [4] | [5] | [9] | [6] | [7] | [10] | [8]

COc1ccc(C(=O)c2c(C)n(CCN3CCOCC3)c3ccccc23)cc1
inactive: [1]
active: [2] 26.6 µM | [3] 26.6 µM | [4] 29.8 µM

— PubChem BioAssay (Tox21)
